# Measured values as given in PubChem BioAssay AID1159580 (chemical genetic matrix, 2015).
# The whole screen tested about 5,500 compounds, of which about 2,000 (36%) were called active. Inconclusive results (about 18%) are left out. The list shows a part of the results. A number with no mark means an inactive call. Cut-off read from the data, not from the text of the source: active = normalized growth mostly below about 0.91 (no sharp cut-off); inconclusive = no clear call, values can overlap the other calls; inactive = mostly above about 0.92.
# Assay: chemical genetic growth profiling, strain panel (AID 1159580);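 note: tested at 20 µM; growth read once vehicle control cultures reached saturation at 30 °C; 1 = growth at the plate median or of vehicle wells; lower values mean less growth of the strain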
# Details: growth OD
smiles,measurement,setting,value
Clc1cccc(NC2=NCCS2)c1Cl,normalized growth,"S. cerevisiae deletion strains, locus YAL013W, strain DEP1, hits give low values",0.995
same,normalized growth,"S. cerevisiae deletion strains, locus YBR229C, strain ROT2, hits give low values",1
same,normalized growth,"S. cerevisiae deletion strains, locus YDL101C, strain DUN1, hits give low values",1.03
same,normalized growth,"S. cerevisiae deletion strains, locus YDR150W, strain NUM1, hits give low values",0.984
same,normalized growth,"S. cerevisiae deletion strains, locus YEL061C, strain CIN8, hits give low values",0.974
same,normalized growth,"S. cerevisiae deletion strains, locus YGR078C, strain PAC10, hits give low values",1
same,normalized growth,"S. cerevisiae deletion strains, locus YHR030C, strain SLT2, hits give low values",0.698
same,normalized growth,"S. cerevisiae deletion strains, locus YHR087W, strain rtc3, hits give low values",1.02
same,normalized growth,"S. cerevisiae deletion strains, locus YJL187C, strain SWE1, hits give low values",1
same,normalized growth,"S. cerevisiae deletion strains, locus YJR043C, strain POL32, hits give low values",1.01
same,normalized growth,"S. cerevisiae deletion strains, locus YJR075W, strain HOC1, hits give low values",1.02
same,normalized growth,"S. cerevisiae deletion strains, locus YKL190W, strain CNB1, hits give low values",0.996
same,normalized growth,"S. cerevisiae deletion strains, locus YLR039C, strain RIC1, hits give low values",0.721 (active)
same,normalized growth,"S. cerevisiae deletion strains, locus YLR058C, strain SHM2 (second series), hits give low values",1
same,normalized growth,"S. cerevisiae deletion strains, locus YLR085C, strain ARP6, hits give low values",0.931
same,normalized growth,"S. cerevisiae deletion strains, locus YLR262C, strain YPT6, hits give low values",0.817
same,normalized growth,"S. cerevisiae deletion strains, locus YML094W, strain GIM5, hits give low values",1.03
same,normalized growth,"S. cerevisiae deletion strains, locus YMR219W, strain ESC1, hits give low values",1.01
same,normalized growth,"S. cerevisiae deletion strains, locus YMR263W, strain SAP30, hits give low values",0.969
same,normalized growth,"S. cerevisiae deletion strains, locus YMR307W, strain GAS1, hits give low values",0.776
same,normalized growth,"S. cerevisiae deletion strains, locus YNL128W, strain TEP1, hits give low values",1.02
same,normalized growth,"S. cerevisiae deletion strains, locus YNL153C, strain GIM3, hits give low values",1
same,normalized growth,"S. cerevisiae deletion strains, locus YNL298W, strain CLA4 (second series), hits give low values",0.946
same,normalized growth,"S. cerevisiae deletion strains, locus YNL322C, strain KRE1, hits give low values",0.994
same,normalized growth,"S. cerevisiae deletion strains, locus YNR030W, strain Alg12, hits give low values",0.971
same,normalized growth,"S. cerevisiae deletion strains, locus YOL006C, strain TOP1, hits give low values",0.722 (active)
same,normalized growth,"S. cerevisiae deletion strains, locus YPL055C, strain LGE1, hits give low values",0.953
same,normalized growth,"S. cerevisiae deletion strains, locus YPL241C, strain CIN2, hits give low values",1.05
same,normalized growth,"S. cerevisiae deletion strains, locus YPR135W, strain CTF4, hits give low values",0.928
same,normalized growth,"S. cerevisiae strains, strain wild type, hits give low values",0.983
